Source: PubChem BioAssay (Tox21)
A number with no mark means an inactive call. Results filed as inconclusive are left out. Where a call stands in place of a potency, no number is given. Active and inactive are the calls of the source. Unless noted, the call rests on the fitted dose curve; in most records, active means well fitted curve in the direction sought with a large enough effect in the repeat runs; inconclusive means weak or mixed curves; inactive means no such curve, though single readings can be large; an effect the other way counts as inactive or inconclusive.

What was measured:
[1] = qHTS assay for small molecules that induce genotoxicity in human embryonic kidney cells expressing luciferase-tagged ATAD5 (AID 651632); further: nearly all actives have a fitted effect of over 15% in size; further: potency means the concentration at half of the fitted maximal effect
Outline: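 Cells were seeded at 2,000 per well, dosed with compound, and incubated 16 hr at 37C in 5% CO2. Luciferase activity was then quantified after a 30 min room-temperature incubation with Amplite.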

[2] = qHTS assay for small molecule agonists of the p53 signaling pathway - cell viability (AID 651633; calls by dose curve;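 further: p53RE-bla HCT reporter cells with a stable beta-lactamase p53 reporter; series mostly up to about 83 µM; nearly all actives have a fitted effect of over 30% in size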)
Outline: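 Viability counter-read: CellTiter-Glo luminescence (30 min, room temperature) in the same p53RE-bla plates. These plates had been exposed to compounds for 16 h at 37 C.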

[3] = qHTS assay for small molecule disruptors of the mitochondrial membrane potential - cell viability (AID 720634; calls by dose curve;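 further: human HepG2 liver cancer cells; series mostly up to about 83 µM; nearly all actives have a fitted effect of over 20% in size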)
Outline: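 Cytotoxicity was measured by ATP quantitation in HepG2 wells that had first been treated with compound for 1 hr and stained with m-MPI dye; CellTiter-Glo incubation was 30 min at room temperature.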

[4] = qHTS assay to test for compound auto fluorescence at 590 nm (red) in HepG2 cells (AID 720674)
Outline: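 Red autofluorescence (Ex/Em 540/590 nm, Rose Bengal sodium equivalents) was measured in HepG2 cells, 2,000 per well in MEM plus 10% FBS, plated overnight at 37 C. Readings were taken 1 hr after adding 23 nL compound or DMSO, at 37 C and 5% CO2.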

[5] = qHTS assay to test for compound auto fluorescence at 535 nm (green) in HepG2 cells (AID 720675)
[6] = qHTS assay to test for compound auto fluorescence at 460 nm (blue) in HEK293 cells (AID 720678)
Outline: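 Intrinsic compound fluorescence is recorded in live HEK293 cultures after overnight incubation at 37C, 5% CO2, using excitation 405 nm and emission 460 nm. Values are referenced to triamterene.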

[7] = qHTS assay to test for compound auto fluorescence at 590 nm (red) in HEK293 cells (AID 720679)
Outline: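 Red autofluorescence, HEK293 cells: 2,000 cells/well; attach 4-5 hr 37C; add 23 nL cpd or DMSO; incubate o/n 37C 5% CO2; read Ex540/Em590; Rose Bengal sodium reference.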

[8] = qHTS assay to test for compound auto fluorescence at 535 nm (green) in HEK293 cells (AID 720680)
[9] = qHTS assay to test for compound auto fluorescence at 460 nm (blue) in HEK293 cell free culture (AID 720681)
Outline: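 Blue fluorescence (Ex 405/Em 460 nm, triamterene-equivalent) was read immediately after pin transfer of compound or DMSO into medium (DMEM, 10% FBS) without cells.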

[10] = qHTS assay to test for compound auto fluorescence at 535 nm (green) in HEK293 cell free culture (AID 720682)
Outline: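 Cell-free medium (DMEM, 10% FBS) receives compound or DMSO by pintool. Plate read directly at Ex 485/Em 535 nm. Signal converted to fluorescein equivalency.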

[11] = qHTS assay to test for compound auto fluorescence at 590 nm (red) in HEK293 cell free culture (AID 720683)
Outline: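 Red-channel autofluorescence of compounds in culture medium (DMEM, 10% FBS), no cells, measured at 540/590 nm. Rose Bengal sodium is the reference fluorophore for equivalence.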

[12] = qHTS assay to test for compound auto fluorescence at 460 nm (blue) in HepG2 cell free culture (AID 720685)
Outline: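 Cell-free plates of MEM plus 10% FBS received 23 nL compound or DMSO vehicle; blue-channel (405/460 nm) intensity scored against triamterene as reference fluorophore.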

[13] = qHTS assay to test for compound auto fluorescence at 535 nm (green) in HepG2 cell free culture (AID 720686)
[14] = qHTS assay to test for compound auto fluorescence at 460 nm (blue) in HepG2 cells (AID 720687)
Outline: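 Blue-channel autofluorescence (Ex/Em 405/460 nm, triamterene-equivalent) was measured after 1 hr compound exposure at 37 C, 5% CO2. Cells were HepG2, plated overnight at 37 C in MEM plus 10% FBS.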

[15] = qHTS assay for small molecules that induce genotoxicity in human embryonic kidney cells expressing luciferase-tagged ATAD5 - cell viability (AID 651634; calls by dose curve; further: nearly all actives have a fitted effect of over 25% in size; further: potency means the concentration at half of the fitted maximal effect)
Outline: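 Cells (HEK293T, luciferase-tagged ATAD5) are seeded at 2,000 per well, dosed with compound or DMSO vehicle, and incubated 15.5 hr at 37C and 5% CO2. CellTiter-Fluor is added for 30 min before fluorescence is measured.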

[16] = qHTS assay to test for compound auto fluorescence at 590 nm (red) in HepG2 cell free culture (AID 720684)
Outline: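 No cells present: MEM + 10% FBS only. Compound pinned in, red label read (540/590 nm). Activity = fluorescence equivalent to Rose Bengal sodium.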

[17] = target: Glucocorticoid receptor (Homo sapiens) (UniProt P04150); assay: qHTS assay to identify small molecule agonists of the glucocorticoid receptor (GR) signaling pathway (AID 720691; active means well fitted activation curve with a large enough effect in the signal ratio in the repeat runs, not every such curve was filed as active; the % refers to the signal ratio)
Outline: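 Steps: seed GR-bla HeLa cells, incubate 4 h at 37 C/5% CO2; pin-transfer DMSO-dissolved compounds; incubate 18 h at 37 C; add LiveBLAzer B/G FRET substrate; after 2 h at room temperature, measure fluorescence.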

[18] = target: Glucocorticoid receptor (Homo sapiens) (UniProt P04150); assay: qHTS assay to identify small molecule antagonists of the glucocorticoid receptor (GR) signaling pathway (AID 720692; active means well fitted inhibition curve with a large enough effect in the signal ratio in the repeat runs, not every such curve was filed as active; the % refers to the signal ratio; further: potency means the concentration at half of the fitted maximal effect)
Outline: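 Antagonism was scored as loss of dexamethasone-driven (5 nM final) reporter signal in HeLa cells bearing a glucocorticoid response element–beta-lactamase construct, after 18 h compound exposure at 37 C and 2 h FRET substrate loading.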

[19] = qHTS assay for small molecule disruptors of the mitochondrial membrane potential (AID 720635); further: potency means the concentration at half of the fitted maximal effect
Outline: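 Mitochondrial membrane potential tracked with Mito-MPS dye, red aggregates (ex 540/em 590 nm) against green monomers (ex 490/em 535 nm). Compound treatment 1 hr at 37C, dye 30 min in HepG2.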

Chain of Glucocorticoid receptor (Homo sapiens) (P04150 whole entry, looked up): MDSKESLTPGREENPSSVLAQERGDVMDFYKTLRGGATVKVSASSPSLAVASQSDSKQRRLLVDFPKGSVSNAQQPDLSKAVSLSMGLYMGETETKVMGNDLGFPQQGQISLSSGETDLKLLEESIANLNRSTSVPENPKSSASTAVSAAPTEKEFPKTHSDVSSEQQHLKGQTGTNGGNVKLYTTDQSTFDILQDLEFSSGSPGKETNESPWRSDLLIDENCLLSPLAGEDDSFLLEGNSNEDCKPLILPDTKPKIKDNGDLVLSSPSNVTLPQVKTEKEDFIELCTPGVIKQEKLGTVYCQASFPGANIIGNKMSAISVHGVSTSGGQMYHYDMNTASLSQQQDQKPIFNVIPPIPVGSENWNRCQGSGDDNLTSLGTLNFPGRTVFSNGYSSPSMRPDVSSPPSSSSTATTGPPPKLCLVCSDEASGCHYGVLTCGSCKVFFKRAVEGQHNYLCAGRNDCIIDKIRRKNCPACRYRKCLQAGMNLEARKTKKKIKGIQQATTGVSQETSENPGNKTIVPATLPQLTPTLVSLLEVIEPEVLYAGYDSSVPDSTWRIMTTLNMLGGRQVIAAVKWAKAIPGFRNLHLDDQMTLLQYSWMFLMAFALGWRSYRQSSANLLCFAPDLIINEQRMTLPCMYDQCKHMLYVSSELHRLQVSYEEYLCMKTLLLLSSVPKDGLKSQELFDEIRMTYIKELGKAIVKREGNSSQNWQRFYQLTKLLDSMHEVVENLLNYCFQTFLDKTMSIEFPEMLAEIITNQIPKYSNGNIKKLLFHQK

O=S(=O)(c1cccc2cnccc12)N1CCCNCC1
Potency [1]: inactive | Potency [2]: inactive | Potency [3]: inactive | outcome [4]: inactive | outcome [5]: inactive | Potency [6]: inactive | outcome [7]: inactive | outcome [8]: inactive | Potency [9]: inactive | outcome [10]: inactive | outcome [11]: inactive | Potency [12]: inactive | outcome [13]: inactive | Potency [14]: inactive

CC(C)c1ccc2oc3nc(N)c(C(=O)O)cc3c(=O)c2c1
Potency [1]: 4.73 µM (active) | Potency [2]: inactive | Potency [15]: inactive | outcome [4]: inactive | outcome [5]: inactive | Potency [6]: inactive | outcome [7]: inactive | Potency [9]: inactive | outcome [10]: inactive | outcome [11]: inactive | outcome [16]: inactive | Potency [12]: inactive | outcome [13]: inactive | Potency [14]: inactive | Potency [17]: inactive | Potency [18]: inactive

O=C(O)c1ccccc1-c1ccc(C(F)(F)F)cc1
Potency [1]: inactive | Potency [15]: inactive | Potency [3]: inactive | outcome [4]: inactive | outcome [5]: inactive | Potency [6]: inactive | outcome [7]: inactive | outcome [8]: inactive | outcome [10]: inactive | outcome [11]: inactive | outcome [16]: inactive | Potency [12]: inactive | outcome [13]: inactive | Potency [14]: inactive | Potency [17]: inactive | Potency [18]: inactive

CCCc1ccccc1O
Potency [1]: inactive | Potency [15]: inactive | Potency [19]: 27.3 µM (active) | outcome [4]: inactive | outcome [5]: inactive | Potency [6]: inactive | outcome [7]: inactive | outcome [8]: inactive | Potency [9]: inactive | outcome [10]: inactive | outcome [11]: inactive | outcome [16]: inactive | Potency [12]: inactive | outcome [13]: inactive | Potency [14]: inactive | Potency [17]: inactive | Potency [18]: inactive

CC(CCO)CCCC(C)(C)O (stereo not drawn)
Potency [1]: inactive | Potency [2]: inactive | Potency [15]: inactive | outcome [4]: inactive | outcome [5]: inactive | Potency [6]: inactive | outcome [7]: inactive | outcome [8]: inactive | Potency [9]: inactive | outcome [10]: inactive | outcome [11]: inactive | outcome [16]: inactive | Potency [12]: inactive | outcome [13]: inactive | Potency [14]: inactive | Potency [17]: inactive | Potency [18]: inactive

OC[C@H]1O[C@@H]2O[C@H]3[C@H](O)[C@@H](O)[C@@H](O[C@H]4[C@H](O)[C@@H](O)[C@@H](O[C@H]5[C@H](O)[C@@H](O)[C@@H](O[C@H]6[C@H](O)[C@@H](O)[C@@H](O[C@H]7[C@H](O)[C@@H](O)[C@@H](O[C@H]8[C@H](O)[C@@H](O)[C@@H](O[C@H]9[C@H](O)[C@@H](O)[C@@H](O[C@H]1[C@H](O)[C@H]2O)O[C@@H]9CO)O[C@@H]8CO)O[C@@H]7CO)O[C@@H]6CO)O[C@@H]5CO)O[C@@H]4CO)O[C@@H]3CO
Potency [1]: inactive | Potency [2]: inactive | Potency [15]: inactive | Potency [3]: inactive | outcome [4]: inactive | outcome [5]: inactive | outcome [7]: inactive | outcome [8]: inactive | Potency [9]: inactive | outcome [10]: inactive | outcome [11]: inactive | outcome [16]: inactive | Potency [12]: inactive | outcome [13]: inactive | Potency [14]: inactive | Potency [17]: inactive | Potency [18]: inactive

COC(=O)C1=C(C)NC(C)=C(C(=O)OCC(C)=O)C1c1ccccc1[N+](=O)[O-] (stereo not drawn)
Potency [1]: inactive | Potency [15]: 23.7 µM (active) | Potency [19]: 9.44 µM (active) | outcome [4]: inactive | outcome [5]: inactive | Potency [6]: inactive | outcome [7]: inactive | outcome [8]: inactive | Potency [9]: inactive | outcome [10]: inactive | outcome [11]: inactive | outcome [16]: inactive | Potency [12]: inactive | outcome [13]: inactive | Potency [14]: inactive | Potency [17]: inactive | Potency [18]: 21.3 µM (active)

CCCCCCCCCCCCCCC
Potency [1]: inactive | Potency [2]: inactive | Potency [15]: inactive | outcome [4]: inactive | outcome [5]: inactive | Potency [6]: inactive | outcome [7]: inactive | outcome [8]: inactive | Potency [9]: inactive | outcome [10]: inactive | outcome [11]: inactive | outcome [16]: inactive | Potency [12]: inactive | outcome [13]: inactive | Potency [14]: inactive | Potency [17]: inactive | Potency [18]: inactive

CC(C)CCCC(C)CCCC(C)CCCCC(C)CCCC(C)CCCC(C)C (stereo not drawn)
Potency [1]: inactive | Potency [2]: inactive | Potency [15]: inactive | Potency [3]: inactive | outcome [4]: inactive | outcome [5]: inactive | outcome [7]: inactive | Potency [9]: inactive | outcome [10]: inactive | outcome [11]: inactive | outcome [16]: inactive | Potency [12]: inactive | outcome [13]: inactive | Potency [14]: inactive | Potency [17]: inactive

C(=C(c1ccccc1)c1ccccc1)c1ccccc1
Potency [1]: inactive | Potency [15]: inactive | Potency [3]: inactive | outcome [4]: inactive | outcome [5]: inactive | Potency [6]: inactive | outcome [7]: inactive | outcome [8]: inactive | Potency [9]: inactive | outcome [10]: inactive | outcome [11]: inactive | outcome [16]: inactive | Potency [12]: inactive | outcome [13]: inactive | Potency [14]: inactive | Potency [17]: inactive | Potency [18]: inactive

CN(C)C(=O)C(CCN1CCC(O)(c2ccc(Cl)cc2)CC1)(c1ccccc1)c1ccccc1
Potency [1]: inactive | Potency [3]: inactive | outcome [4]: inactive | outcome [5]: inactive | Potency [6]: inactive | outcome [7]: inactive | outcome [8]: inactive | Potency [9]: inactive | outcome [10]: inactive | outcome [11]: inactive | outcome [16]: inactive | Potency [12]: inactive | outcome [13]: inactive | Potency [14]: inactive | Potency [17]: inactive

Nc1ccn(C2CO[C@H](CO)O2)c(=O)n1 (stereo partly drawn)
Potency [1]: inactive | Potency [2]: inactive | Potency [15]: inactive | outcome [4]: inactive | outcome [5]: inactive | Potency [6]: inactive | outcome [7]: inactive | outcome [8]: inactive | Potency [9]: inactive | outcome [10]: inactive | outcome [11]: inactive | outcome [16]: inactive | Potency [12]: inactive | outcome [13]: inactive | Potency [14]: inactive

Nc1[nH]c(=O)ncc1F
Potency [1]: inactive | Potency [2]: inactive | Potency [15]: inactive | fluorescence, relative to Rose Bengal [4]: -0.615% [at 18.6 µM] | fluorescence, % of fluorescein control [5]: 0.005% [at 18.6 µM] | fluorescence, % of triamterene [6]: 0.082% [at 18.6 µM] | fluorescence, % of fluorescent control [7]: 0.0902% [at 18.6 µM] | fluorescence, % of fluorescein [8]: 0.0412% [at 18.6 µM] | fluorescence, % of fluorescent control [9]: 0.0652% [at 18.6 µM] | activity change [10]: 0.004% [at 18.6 µM] | fluorescence, % of fluorescent control [11]: -0.113% [at 18.6 µM] | fluorescence, % of Rose Bengal [16]: 0.311% [at 18.6 µM] | fluorescence, % of fluorescent control [12]: -0.0064% [at 18.6 µM] | fluorescence, % of fluorescein control [13]: 0.186% [at 18.6 µM] | fluorescence, % of fluorescent control [14]: 0.0009% [at 18.6 µM] | Potency [17]: inactive | Potency [18]: inactive

C/C=C1\C(=O)C[C@H]2[C@@H]3CCC4=CC(=O)CC[C@]4(C)[C@H]3CC[C@]12C
Potency [1]: inactive | Potency [2]: inactive | Potency [15]: inactive | Potency [3]: inactive | outcome [4]: inactive | outcome [5]: inactive | outcome [7]: inactive | Potency [9]: inactive | outcome [10]: inactive | outcome [11]: inactive | outcome [16]: inactive | Potency [12]: inactive | outcome [13]: inactive | Potency [14]: inactive

CC(C)CCOC(=O)CC(C)C
Potency [1]: inactive | Potency [2]: inactive | Potency [15]: inactive | Potency [3]: inactive | outcome [4]: inactive | outcome [5]: inactive | outcome [7]: inactive | outcome [8]: inactive | outcome [10]: inactive | outcome [11]: inactive | Potency [12]: inactive | outcome [13]: inactive | Potency [14]: inactive | Potency [17]: inactive
